Data on 39 compounds can be found in PubChem BioAssay (NCI).

Where “and” joins values, the source holds several entries; their conditions need not be identical. Equal entries are not always repeated. This is part of a sample that, as a whole, favours compounds with a hit. Of some 79,000 tested, about 15% had one in any assay. Unmarked numbers belong to inactive results. Calls of active or inactive are those of the source. Cut-off read from the data, not from the text of the source: active = growth inhibition above about 70%; inactive = the rest.

The experiment can be described thus: NCI Yeast Anticancer Drug Screen. Data for the rad50 strain (AID 155).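 Note: 0% = growth of vehicle-only cultures of the same strain.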 The conditions noted are these: S. cerevisiae rad50 strain growth inhibition; at 5.0 µM (retest, dose inferred, filed as 0.5); hits give high values. In a few lines: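 Cells are treated with compound, grown, and their growth is then scored against vehicle-only cultures of the same repair-deficient yeast strain.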
Consider `Cc1cc(C)c(O)c(C)c1.[Hg]`, for which the growth inhibition is 99% (active).
In the case of `CC(O)C(=O)O.CC(O)C(=O)O.[Ni]` (centres undefined) it was -1%; in that of `CC(=O)OC1C(=O)OCC23CCC4(C)OC4C2OC2CC(OC(=O)/C=C/C=C/C(=O)OCCC1C)C3(C)C21CO1` (centres undefined), 99% (active); in that of `CN1C(=O)CC[C@@]2(C)C1=CC[C@H]1[C@@H]3CC[C@H](O)[C@@]3(C)CC[C@@H]12`, 7%.
To `CC[C@H](C)c1occ2c(O)c(C(=O)O)c(=O)cc-2c1C` belongs 56%.
With `O=[N+]([O-])[O][Tl]([c]1ccccc1)[c]1ccccc1`, the growth inhibition was -4%.
On to `CCCC[CH2][Sn]([CH2]CCCC)[CH2]CCCC.CCCC[CH2][Sn]([CH2]CCCC)[CH2]CCCC`, for which the growth inhibition was 78% (active).
Consider `Nc1cc(Cl)ccc1C(=O)c1ccccc1Cl`, for which the growth inhibition was -1%.
For the compound `CC(Br)CN1CCOCC1` (centres undefined), the growth inhibition is 91% (active).
To `C(CCC[Te][Te]CCCCCCOC1CCCCO1)CCOC1CCCCO1` (centres undefined) belongs 6%; to `CN1CN(c2ccccc2)C2(CCN(C3Nc4ccccc4O3)CC2)C1=O` (centres undefined), 7%.
Consider `[CH3][Sn]([CH3])([Cl])[c]1cc[c]([Sn]([CH3])([CH3])[Cl])cc1`, for which the growth inhibition is 26%.
As for `O=[C-]CCCCCC[C-]=O.[C-]#[O+].[C-]#[O+].[C-]#[O+].[C-]#[O+].[Fe+6].[Fe+6].[c-]1[c-][c-][cH-][c-]1.[c-]1[c-][c-][cH-][c-]1`, the growth inhibition is 9%.
Regarding `CCOC(=O)NC(=S)[S][Sb]([S]C(=S)NC(=O)OCC)[S]c1nc2ccc(N=Nc3ccc(NS(=O)(=O)c4ccc(NC(=O)C(N5CC5)(N5CC5)N5CC5)cc4)cc3)cc2s1`, the growth inhibition is 70% (active).
In the case of `CCC[N+](CCC)(CCC)CCC.N#CN=C([SH2+])[SH2+].N#CN=C([SH2+])[SH2+].[Pt+2]` it was -1%; in that of `CCCCCCCC/C=C\CCCCCCCCN1CC(C(=O)[O][Pb]([CH2]C)([CH2]C)[CH2]C)CC1=O` (centres undefined), 7%; in that of `O=c1[nH]cc(Cn2cnc3ncccc3c2=O)c(=O)[nH]1`, -5%.
In the case of `CC(C)(C)C1=CC(=C/C=C/c2cc(C(C)(C)C)[o+]c(C(C)(C)C)c2)C=C(C(C)(C)C)O1` it was 99% (active); in that of `S=C(S)N1CCCCC1`, 42% and 15%; in that of `CN[C@H]1C[C@@H]2O[C@@](C)([C@H]1OC)n1c3ccccc3c3c4c(c5c6ccccc6n2c5c31)C(=O)NC4`, 99% (active).
Take `CC(C)(C)OOC(=O)c1ccccc1`: the growth inhibition was 26%.
Take `ClCCN(CCCl)CCN1c2ccccc2Sc2ccc3ccccc3c21`: the growth inhibition was 3%.
Consider `CCOC(=O)c1ccccc1N`, for which the growth inhibition was 6%.
To `Cn1cnc(C(=N)[Se])c1N` belongs 63%; to `Cc1ccc(NP(=O)(Oc2ccccc2)N(CCCl)CCCl)cc1` (centres undefined), 11%; to `CCOC(=O)C1=C(C)NC(=O)NC1c1ccc(N(CCCl)CCCl)cc1Cl` (centres undefined), 6%.
Regarding `ClC(C[n+]1ccccc1)c1ccccc1` (centres undefined), the growth inhibition is 8%.
For the compound `CCCCCCCC1(c2ccc(N)cc2)CCC(=O)NC1=O` (centres undefined), the growth inhibition was 31%.
To `COC(=O)C(CCCN=C(N)N[N+](=O)[O-])NC(=O)c1ccc2c(c1O)C(=O)c1ccccc1C2=O` (centres undefined) belongs 8%; to `Cc1cc(N(CCCl)CCCl)ccc1CN1CCCN(Cc2ccc(N(CCCl)CCCl)cc2C)C1c1ccc(N(CCCl)CCCl)cc1C`, 4%; to `c1ccc([CH2][Pb]([c]2ccccc2)([c]2ccccc2)[c]2ccccc2)cc1`, 96% (active).
In the case of `C[CH2][Sn][CH2]C.c1cc[c]([Ge]([c]2ccccc2)[c]2ccccc2)cc1.c1cc[c]([Sn]([c]2ccccc2)[c]2ccccc2)cc1`, the growth inhibition is 99% (active).
In the case of `CCC1(C2=CCCCC2)C(=O)NC(=S)NC1=O` it was -101%; in that of `N#CC(=C=N)N=C(F)C(C#N)=C(C#N)C#N`, -1%; in that of `N#C[SH2+].N#C[SH2+].N#C[SH2+].N#C[SH2+].[Cu+2].c1ccc(C[P+](c2ccccc2)(c2ccccc2)c2ccccc2)cc1`, 14%.
In the case of `CC#N.FC(F)(F)C#CC(F)(F)F.FC(F)(F)C#CC(F)(F)F.FC(F)(F)C#CC(F)(F)F.[W]` it was 90% (active); in that of `CC(C)c1cccc(C(C)C)c1NC(=O)C(=O)CC(=O)CC(c1ccccc1)c1c(O)c2ccccc2oc1=O` (centres undefined), 8%.
In the case of `CCN(CCCl)c1ccc(/C=C/C2=[N+](C)c3ccccc3C2(C)C)c(C)c1`, the growth inhibition was -5%.
For the compound `Cc1cc(C)[n+](CCOc2ccc(/C(=C(/Cl)c3ccccc3)c3ccccc3)cc2)c(C)c1`, the growth inhibition is 99% (active).
